# Results as given in PubChem BioAssay AID1159580 (chemical genetic matrix, 2015).
# Among all 5,500 compounds or so, about 2,000 (36%) were called active. Another 18% or so got no clear call; they are omitted. The list shows a part of the results. Values without a mark were called inactive. No stated cut-off is given here; in the data, active means normalized growth mostly below about 0.91 (no sharp cut-off); inconclusive means no clear call, values can overlap the other calls; inactive means mostly above about 0.92.
# Test: chemical genetic growth profiling, strain panel (AID 1159580);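 further: tested at 20 µM; growth read once vehicle control cultures reached saturation at 30 °C; 1 = growth at the plate median or of vehicle wells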
# Details: growth OD
smiles,measurement,setting,value
ClC1=C(Cl)C2(Cl)C3C(Cl)C=CC3C1(Cl)C2(Cl)Cl (configuration not stated),normalized growth,"S. cerevisiae deletion strains, locus YJR075W, strain HOC1, stronger effect = lower value",1
same,normalized growth,"S. cerevisiae deletion strains, locus YKL009W, strain mrt4, stronger effect = lower value",0.957
same,normalized growth,"S. cerevisiae deletion strains, locus YKL068W, stronger effect = lower value",1
same,normalized growth,"S. cerevisiae deletion strains, locus YKL085W, strain MDH1 (second series), stronger effect = lower value",0.996
same,normalized growth,"S. cerevisiae deletion strains, locus YKL085W, strain MDH1, stronger effect = lower value",0.996
same,normalized growth,"S. cerevisiae deletion strains, locus YKL160W, strain elf1, stronger effect = lower value",0.993
same,normalized growth,"S. cerevisiae deletion strains, locus YKL190W, strain CNB1, stronger effect = lower value",0.989
same,normalized growth,"S. cerevisiae deletion strains, locus YKR001C, strain vps1, stronger effect = lower value",0.965
same,normalized growth,"S. cerevisiae deletion strains, locus YKR026C, strain gcn3, stronger effect = lower value",1.01
same,normalized growth,"S. cerevisiae deletion strains, locus YKR091W, strain srl3, stronger effect = lower value",1.01
same,normalized growth,"S. cerevisiae deletion strains, locus YLL001W, strain dnm1, stronger effect = lower value",1
same,normalized growth,"S. cerevisiae deletion strains, locus YLL026W, stronger effect = lower value",1.01
same,normalized growth,"S. cerevisiae deletion strains, locus YLL041C, strain sdh2, stronger effect = lower value",1.01
same,normalized growth,"S. cerevisiae deletion strains, locus YLR027C, strain aat2, stronger effect = lower value",0.97
same,normalized growth,"S. cerevisiae deletion strains, locus YLR039C, strain RIC1, stronger effect = lower value",1
same,normalized growth,"S. cerevisiae deletion strains, locus YLR058C, strain SHM2, stronger effect = lower value",0.986
same,normalized growth,"S. cerevisiae deletion strains, locus YLR102C, strain apc9, stronger effect = lower value",0.981
same,normalized growth,"S. cerevisiae deletion strains, locus YLR113W, strain HOG1, stronger effect = lower value",0.938
same,normalized growth,"S. cerevisiae deletion strains, locus YLR221C, strain rsa3, stronger effect = lower value",0.971
same,normalized growth,"S. cerevisiae deletion strains, locus YLR258W, strain gsy2, stronger effect = lower value",0.988
same,normalized growth,"S. cerevisiae deletion strains, locus YLR262C, strain YPT6 (second series), stronger effect = lower value",0.933
same,normalized growth,"S. cerevisiae deletion strains, locus YLR262C, strain YPT6, stronger effect = lower value",1.01
same,normalized growth,"S. cerevisiae deletion strains, locus YLR268W, strain sec22, stronger effect = lower value",0.985
same,normalized growth,"S. cerevisiae deletion strains, locus YLR320W, strain mms22, stronger effect = lower value",0.965
same,normalized growth,"S. cerevisiae deletion strains, locus YLR330W, strain CHS5, stronger effect = lower value",0.998
same,normalized growth,"S. cerevisiae deletion strains, locus YLR342W, strain FKS1 (second series), stronger effect = lower value",0.948
same,normalized growth,"S. cerevisiae deletion strains, locus YLR342W, strain FKS1, stronger effect = lower value",1.01
same,normalized growth,"S. cerevisiae deletion strains, locus YLR357W, strain rsc2, stronger effect = lower value",1
same,normalized growth,"S. cerevisiae deletion strains, locus YLR370C, strain arc18, stronger effect = lower value",0.999
same,normalized growth,"S. cerevisiae deletion strains, locus YLR371W, strain rom2, stronger effect = lower value",0.973
same,normalized growth,"S. cerevisiae deletion strains, locus YLR384C, strain iki3, stronger effect = lower value",1.01
same,normalized growth,"S. cerevisiae deletion strains, locus YLR418C, strain cdc73, stronger effect = lower value",0.977
same,normalized growth,"S. cerevisiae deletion strains, locus YML016C, strain PPZ1, stronger effect = lower value",0.992
same,normalized growth,"S. cerevisiae deletion strains, locus YML032C, strain rad52, stronger effect = lower value",0.968
same,normalized growth,"S. cerevisiae deletion strains, locus YML120C, strain ndi1, stronger effect = lower value",1
same,normalized growth,"S. cerevisiae deletion strains, locus YML124C, strain tub3, stronger effect = lower value",0.978
same,normalized growth,"S. cerevisiae deletion strains, locus YMR058W, strain fet3, stronger effect = lower value",0.998
same,normalized growth,"S. cerevisiae deletion strains, locus YMR078C, strain ctf18, stronger effect = lower value",0.959
same,normalized growth,"S. cerevisiae deletion strains, locus YMR125W, strain sto1, stronger effect = lower value",1.01
same,normalized growth,"S. cerevisiae deletion strains, locus YMR129W, stronger effect = lower value",1.01
same,normalized growth,"S. cerevisiae deletion strains, locus YMR205C, strain PFK2, stronger effect = lower value",0.947
same,normalized growth,"S. cerevisiae deletion strains, locus YMR223W, strain ubp8, stronger effect = lower value",0.95
same,normalized growth,"S. cerevisiae deletion strains, locus YMR231W, strain pep5, stronger effect = lower value",0.987
same,normalized growth,"S. cerevisiae deletion strains, locus YMR263W, strain SAP30, stronger effect = lower value",0.999
same,normalized growth,"S. cerevisiae deletion strains, locus YMR307W, strain GAS1, stronger effect = lower value",1.06
same,normalized growth,"S. cerevisiae deletion strains, locus YNL067W, strain RPL9B, stronger effect = lower value",1
same,normalized growth,"S. cerevisiae deletion strains, locus YNL071W, strain lat1, stronger effect = lower value",1.02
same,normalized growth,"S. cerevisiae deletion strains, locus YNL128W, strain TEP1, stronger effect = lower value",0.987
same,normalized growth,"S. cerevisiae deletion strains, locus YNL153C, strain GIM3, stronger effect = lower value",0.989
same,normalized growth,"S. cerevisiae deletion strains, locus YNL183C, strain NPR1, stronger effect = lower value",0.962
same,normalized growth,"S. cerevisiae deletion strains, locus YNL209W, strain ssb2, stronger effect = lower value",0.997
same,normalized growth,"S. cerevisiae deletion strains, locus YNL233W, strain BNI4, stronger effect = lower value",0.978
same,normalized growth,"S. cerevisiae deletion strains, locus YNL248C, strain rpa49, stronger effect = lower value",0.996
same,normalized growth,"S. cerevisiae deletion strains, locus YNL250W, strain rad50, stronger effect = lower value",0.99
same,normalized growth,"S. cerevisiae deletion strains, locus YNL271C, strain bni1, stronger effect = lower value",0.984
same,normalized growth,"S. cerevisiae deletion strains, locus YNL298W, strain CLA4, stronger effect = lower value",0.977
same,normalized growth,"S. cerevisiae deletion strains, locus YNL307C, strain MCK1, stronger effect = lower value",0.885 (active)
same,normalized growth,"S. cerevisiae deletion strains, locus YNL322C, strain KRE1 (second series), stronger effect = lower value",0.982
same,normalized growth,"S. cerevisiae deletion strains, locus YNL322C, strain KRE1, stronger effect = lower value",1
same,normalized growth,"S. cerevisiae deletion strains, locus YNR049C, strain mso1, stronger effect = lower value",1
same,normalized growth,"S. cerevisiae deletion strains, locus YNR052C, strain pop2, stronger effect = lower value",0.964
same,normalized growth,"S. cerevisiae deletion strains, locus YOL006C, strain TOP1, stronger effect = lower value",0.97
same,normalized growth,"S. cerevisiae deletion strains, locus YOL012C, strain htz1",0.908
same,normalized growth,"S. cerevisiae deletion strains, locus YOL147C, strain pex11, stronger effect = lower value",0.989
same,normalized growth,"S. cerevisiae deletion strains, locus YOR001W, strain rrp6, stronger effect = lower value",1.01
same,normalized growth,"S. cerevisiae deletion strains, locus YOR061W, strain CKA2, stronger effect = lower value",0.993
same,normalized growth,"S. cerevisiae deletion strains, locus YOR069W, strain VPS5, stronger effect = lower value",0.982
same,normalized growth,"S. cerevisiae deletion strains, locus YOR070C, strain gyp1, stronger effect = lower value",1.01
same,normalized growth,"S. cerevisiae deletion strains, locus YOR080W, strain dia2, stronger effect = lower value",0.995
same,normalized growth,"S. cerevisiae deletion strains, locus YOR083W, strain WHI5, stronger effect = lower value",0.974
same,normalized growth,"S. cerevisiae deletion strains, locus YOR106W, strain vam3, stronger effect = lower value",0.942
same,normalized growth,"S. cerevisiae deletion strains, locus YOR136W, strain idh2, stronger effect = lower value",0.963
same,normalized growth,"S. cerevisiae deletion strains, locus YOR144C, strain elg1, stronger effect = lower value",0.977
same,normalized growth,"S. cerevisiae deletion strains, locus YOR184W, strain ser1, stronger effect = lower value",0.886
same,normalized growth,"S. cerevisiae deletion strains, locus YOR231W, strain MKK1, stronger effect = lower value",1.02
same,normalized growth,"S. cerevisiae deletion strains, locus YOR265W, strain rbl2, stronger effect = lower value",1.01
same,normalized growth,"S. cerevisiae deletion strains, locus YOR270C, strain vph1, stronger effect = lower value",0.82
same,normalized growth,"S. cerevisiae deletion strains, locus YOR290C, strain snf2, stronger effect = lower value",0.939
same,normalized growth,"S. cerevisiae deletion strains, locus YOR316C, strain cot1, stronger effect = lower value",0.985
same,normalized growth,"S. cerevisiae deletion strains, locus YPL051W, strain arl3, stronger effect = lower value",0.996
same,normalized growth,"S. cerevisiae deletion strains, locus YPL055C, strain LGE1, stronger effect = lower value",1
same,normalized growth,"S. cerevisiae deletion strains, locus YPL078C, strain atp4, stronger effect = lower value",1
same,normalized growth,"S. cerevisiae deletion strains, locus YPL106C, strain sse1, stronger effect = lower value",0.963
same,normalized growth,"S. cerevisiae deletion strains, locus YPL240C, strain hsp82, stronger effect = lower value",0.999
same,normalized growth,"S. cerevisiae deletion strains, locus YPL241C, strain CIN2, stronger effect = lower value",0.993
same,normalized growth,"S. cerevisiae deletion strains, locus YPL256C, strain CLN2, stronger effect = lower value",1.02
same,normalized growth,"S. cerevisiae deletion strains, locus YPR119W, strain clb2, stronger effect = lower value",0.987
same,normalized growth,"S. cerevisiae deletion strains, locus YPR141C, strain kar3, stronger effect = lower value",0.982
same,normalized growth,"S. cerevisiae deletion strains, locus YPR163C, strain tif3, stronger effect = lower value",0.981
same,normalized growth,"S. cerevisiae deletion strains, locus YPR167C, strain met16, stronger effect = lower value",0.976
same,normalized growth,"S. cerevisiae deletion strains, strain wtn01, stronger effect = lower value",0.97
same,normalized growth,"S. cerevisiae strains, strain wild type, stronger effect = lower value",1
